The source of these data is PubChem BioAssay (EPA / NIEHS).

The structures appear in SMILES notation. Inconclusive results are not listed. Activity calls are given as the source filed them. The calls were made as follows, unless noted: active = hit-call score of the fitted dose curve at least 0.9, where 1 is the maximum; inactive = score below 0.9.

Read-out in experiment [1]: Interleukin-1 alpha (IL1a), IL1A (gene 3552)
Description: BSK_LPS_IL1a: BioMAP Diversity Plus: LPS Assay for Interleukin-1 alpha (IL1a) Biomarker Activity (AID 2283080). The settings on record: primary human HUVEC with PBMC; actives raise or lower the signal. In short, it runs like this: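 Measured: IL-1 alpha via ELISA at 24 h in LPS-activated human umbilical vein endothelium–PBMC co-culture. Baseline: DMSO, bidirectional fitting.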

Read-out in experiment [2]: Monocyte Chemoattractant Protein-1 (MCP1), CCL2 (gene 6347)
Description: BSK_LPS_MCP1: BioMAP Diversity Plus: LPS Assay for Monocyte Chemoattractant Protein-1 (MCP1) Biomarker Activity (AID 2283081).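 As to AC50: secreted MCP-1 protein quantified by ELISA in culture supernatant.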 The note with it: primary human HUVEC with PBMC; actives raise or lower the signal. A digest of the protocol: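 LPS-stimulated HUVEC/PBMC co-culture; chemical, 24 h; MCP-1 by ELISA; bidirectional fit vs DMSO; cytotoxicity via SRB (0.1% stain, 10% TCA fix, 560 nm) in parallel wells.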

Experiment [3] can be described thus: BSK_LPS_PGE2: BioMAP Diversity Plus: LPS Assay for Prostaglandin E2 (PGE2) Biomarker Activity (AID 2283082). The settings on record: primary human HUVEC with PBMC; actives raise or lower the signal. A digest of the protocol: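 Endpoint derived from bidirectional curve fitting versus DMSO of ELISA-measured PGE2 in LPS-stimulated human primary vascular co-culture (HUVEC with PBMC) harvested at 24 h.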

Read-out in experiment [4]: Macrophage colony-stimulating factor (MCSF), CSF1 (gene 1435)
Description: BSK_LPS_MCSF: BioMAP Diversity Plus: LPS Assay for Macrophage colony-stimulating factor (MCSF) Biomarker Activity (AID 2283083). The settings on record: primary human HUVEC with PBMC; actives raise or lower the signal. A digest of the protocol:
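Compound is added to a human vascular primary co-culture of umbilical vein endothelium and blood mononuclear cells. After 24 h, M-CSF is quantified by ELISA. Signal changes are fitted in both directions against DMSO.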

Read-out in experiment [5]: Tissue Factor, F3 (gene 2152)
Description: BSK_LPS_TissueFactor: BioMAP Diversity Plus: LPS Assay for Tissue Factor Biomarker Activity (AID 2283084). The note with it: primary human HUVEC with PBMC; actives raise or lower the signal. A digest of the protocol: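 In this co-culture system of umbilical vein endothelium with PBMC, stimulated with LPS, cell-surface CD142 is detected by ELISA at 24 h. Endpoint values derive from bidirectional fitting, DMSO serving as baseline.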

Read-out in experiment [6]: Tumor necrosis factor (Homo sapiens) (UniProt P01375)
In words: BSK_LPS_TNFa: BioMAP Diversity Plus: LPS Assay for Tumour Necrosis Factor alpha (TNFa) Biomarker Activity (AID 2283085). The note with it: primary human HUVEC with PBMC; actives raise or lower the signal. In short, it runs like this: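 Primary human vascular co-culture of HUVEC and PBMC; TNFa ELISA 24 h after treatment, analysed as increase or decrease relative to DMSO control.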

Read-out in experiment [7]: Vascular cell adhesion molecule 1 (VCAM1), VCAM1 (gene 7412)
In words: BSK_LPS_VCAM1: BioMAP Diversity Plus: LPS Assay for Vascular cell adhesion molecule 1 (VCAM1) Biomarker Activity (AID 2283086). The note with it: primary human HUVEC with PBMC; actives raise or lower the signal. In short, it runs like this: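 Primary human vascular co-culture (umbilical vein endothelium plus PBMC) stimulated with LPS received chemical; 24 h later VCAM-1 was read by ELISA. Overt cytotoxicity was assessed by sulforhodamine B staining of parallel cultures at the same time point.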

Read-out in the next experiment: CD38, CD38 (gene 952)
Description: BSK_SAg_CD38: BioMAP Diversity Plus: SAg Assay for CD38 Biomarker Activity (AID 2283087). The settings on record: primary human HUVEC with PBMC; actives raise or lower the signal. In short, it runs like this: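 Fluorescence ELISA of cell-surface CD38 served as the read-out, with either increase or decrease fitted against DMSO controls. Cells were a human umbilical vein endothelium plus PBMC co-culture under SEB/TSST-1 stimulation, measured 24 h after dosing.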

Read-out in the next experiment: CD40, CD40 (gene 958)
Description: BSK_SAg_CD40: BioMAP Diversity Plus: SAg Assay for CD40 Biomarker Activity (AID 2283088). The note with it: primary human HUVEC with PBMC; actives raise or lower the signal. In short, it runs like this: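 Fluorescence ELISA read-out of CD40 from umbilical vein endothelium plus peripheral blood mononuclear cells, sampled 24 h after dosing. Values come from bidirectional curve fitting with DMSO as baseline.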

Read-out in the next experiment: CD69, CD69 (gene 969)
In words: BSK_SAg_CD69: BioMAP Diversity Plus: SAg Assay for CD69 Biomarker Activity (AID 2283089).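 As to AC50: cell surface CD69 protein quantified by ELISA with fluorescence detection.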 The settings on record: primary human HUVEC with PBMC; actives raise or lower the signal. A digest of the protocol: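 HUVEC co-cultured with PBMC were dosed with chemical, and CD69 was measured by ELISA with fluorescence read-out 24 h later. Bidirectional curve fitting used DMSO as negative control and activity baseline.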

Read-out in experiment [8]: Monocyte Chemoattractant Protein-1 (MCP1), CCL2 (gene 6347)
In words: BSK_SAg_MCP1: BioMAP Diversity Plus: SAg Assay for Monocyte Chemoattractant Protein-1 (MCP1) Biomarker Activity (AID 2283090). The settings on record: primary human HUVEC with PBMC; actives raise or lower the signal. A digest of the protocol:
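MCP-1 levels in the endothelial–PBMC SAg co-culture were quantified by ELISA at 24 h post-dosing; both increases and decreases versus DMSO scored. Cytotoxicity monitored by SRB total protein in parallel cultures.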

Read-out in experiment [9]: E-selectin (Homo sapiens) (UniProt P16581)
In words: BSK_SAg_Eselectin: BioMAP Diversity Plus: SAg Assay for Eselectin Biomarker Activity (AID 2283091). The note with it: primary human HUVEC with PBMC; actives raise or lower the signal. A digest of the protocol: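 Primary human endothelial cells and peripheral blood mononuclear cells were co-cultured and exposed to chemical for 24 hours. E-selectin levels were then quantified by ELISA, with bidirectional curve fitting normalised to DMSO controls.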

Read-out in experiment [10]: Monokine induced gamma interferon (MIG), CXCL9 (gene 4283)
In words: BSK_SAg_MIG: BioMAP Diversity Plus: SAg Assay for Monokine induced gamma interferon (MIG) Biomarker Activity (AID 2283092). The note with it: primary human HUVEC with PBMC; actives raise or lower the signal. A digest of the protocol:
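HUVEC plus human PBMC co-culture, chemicals dosed and MIG (CXCL9) quantified by ELISA at 24 h. Bidirectional curve fitting against DMSO as negative control and baseline, so both gain and loss of signal count as activity.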

Experiment [11] can be described thus: BSK_SAg_PBMCCytotoxicity: PBMC Cytotoxicity Assessment in the BioMAP Diversity Plus: SAg Assay (AID 2283093).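 Also: PBMC viability measured as Alamar Blue reduction fluorescence at 546/580 nm; fitted both ways against DMSO so a hit may be loss or gain of signal.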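 As to AC50: PBMC superantigen activated with SEB plus TSST-1 one hour after compound addition.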 The note with it: primary human HUVEC with PBMC. A digest of the protocol:
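Compound added to 75,000 PBMC/well for 1 h; SEB and TSST-1 then added at 20 ng/mL final each; 90 h incubation; Alamar Blue 6 h; read 546/580 nm ex/em. Activity fitted bidirectionally relative to DMSO baseline.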

Read-out in experiment [12]: Interleukin-8 (IL8), CXCL8 (gene 3576)
In words: BSK_SAg_IL8: BioMAP Diversity Plus: SAg Assay for Interleukin-8 (IL8) Biomarker Activity (AID 2283094). The settings on record: primary human HUVEC with PBMC; actives raise or lower the signal. A digest of the protocol: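 In this co-culture of human umbilical vein endothelium with peripheral blood mononuclear cells, IL-8 is assayed by ELISA at 24 h. DMSO serves as baseline for bidirectional curve fitting.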

Experiment [13] is described as follows: BSK_SAg_Proliferation: Cell Proliferation Assessment in the BioMAP Diversity Plus: SAg Assay (AID 2283095).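 Also: relative cell number as total protein by SRB absorbance in sub-confluent culture.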 The settings on record: primary human HUVEC with PBMC. A digest of the protocol: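 Readout is SRB-stained protein (560 nm) in a primary human HUVEC and PBMC co-culture; sub-confluent cultures are read at 96 h. Activity is fitted bidirectionally using DMSO as baseline.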

Experiment [14] can be described thus: BSK_SAg_SRB: Viability Assessment in the BioMAP Diversity Plus: SAg Assay (AID 2283096).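 Also: cells read one day after compound addition; hits may be either gain or loss of signal compared with DMSO.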 The note with it: primary human HUVEC with PBMC. In short, it runs like this:
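Total protein by sulforhodamine B staining, 24 h after dosing, in HUVEC–PBMC co-culture; DMSO-referenced bidirectional fitting.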

Experiment [15] addresses human CYP19A1, CYP19A1 (gene 1588) (UniProt P11511). Description: NVS_ADME_hCYP19A1: NovaScreen (NVS) CYP450-related Enzyme Activity (ADME) Assay for human CYP19A1 (AID 2283098; active = hit-call score of the fitted dose curve at least 0.9, where 1 is the maximum). A digest of the protocol:
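Biochem, cell-free; recombinant enzyme + specific substrate; fluorescence intensity at 0.5 h post-dose; 10 uM duplicate primary, conc. series for actives; acetonitrile = negative control/baseline; positive and negative controls on every plate.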

For experiment [16], the target named is human CYP1A1, CYP1A1 (gene 1543) (UniProt P04798). In words: NVS_ADME_hCYP1A1: NovaScreen (NVS) CYP450-related Enzyme Activity (ADME) Assay for human CYP1A1 (AID 2283100; active = hit-call score of the fitted dose curve at least 0.9, where 1 is the maximum). In short, it runs like this: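 Compounds first went through duplicate single-concentration testing at 10 uM against purified CYP1A1. Those passing a threshold such as 30% inhibition entered singleton dose-response, highest concentration 20 uM. Signal was fluorescence measured after 1 hour.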
Sequence of human CYP1A1, CYP1A1 (gene 1543) (P04798 whole entry, looked up): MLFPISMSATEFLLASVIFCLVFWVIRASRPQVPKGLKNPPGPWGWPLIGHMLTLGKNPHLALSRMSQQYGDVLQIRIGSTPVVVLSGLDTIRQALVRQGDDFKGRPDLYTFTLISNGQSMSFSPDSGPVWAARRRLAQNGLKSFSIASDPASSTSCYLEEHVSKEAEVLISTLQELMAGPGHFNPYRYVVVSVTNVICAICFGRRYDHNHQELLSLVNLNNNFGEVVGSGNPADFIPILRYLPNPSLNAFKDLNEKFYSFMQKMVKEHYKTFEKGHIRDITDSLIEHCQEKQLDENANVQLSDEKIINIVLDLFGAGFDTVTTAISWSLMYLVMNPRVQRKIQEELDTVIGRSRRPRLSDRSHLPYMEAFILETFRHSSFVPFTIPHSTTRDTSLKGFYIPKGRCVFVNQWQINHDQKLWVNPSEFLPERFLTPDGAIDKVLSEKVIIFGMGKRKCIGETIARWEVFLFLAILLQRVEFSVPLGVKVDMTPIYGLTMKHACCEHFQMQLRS

Sequence of Tumor necrosis factor (Homo sapiens) (P01375 whole entry, looked up): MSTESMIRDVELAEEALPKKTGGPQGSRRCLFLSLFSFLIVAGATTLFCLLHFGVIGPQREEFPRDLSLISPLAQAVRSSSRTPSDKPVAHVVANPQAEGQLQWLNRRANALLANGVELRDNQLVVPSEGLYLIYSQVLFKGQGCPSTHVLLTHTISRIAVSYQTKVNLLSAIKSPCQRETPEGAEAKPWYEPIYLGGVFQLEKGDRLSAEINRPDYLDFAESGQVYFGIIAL
Sequence of E-selectin (Homo sapiens) (P16581 whole entry, looked up): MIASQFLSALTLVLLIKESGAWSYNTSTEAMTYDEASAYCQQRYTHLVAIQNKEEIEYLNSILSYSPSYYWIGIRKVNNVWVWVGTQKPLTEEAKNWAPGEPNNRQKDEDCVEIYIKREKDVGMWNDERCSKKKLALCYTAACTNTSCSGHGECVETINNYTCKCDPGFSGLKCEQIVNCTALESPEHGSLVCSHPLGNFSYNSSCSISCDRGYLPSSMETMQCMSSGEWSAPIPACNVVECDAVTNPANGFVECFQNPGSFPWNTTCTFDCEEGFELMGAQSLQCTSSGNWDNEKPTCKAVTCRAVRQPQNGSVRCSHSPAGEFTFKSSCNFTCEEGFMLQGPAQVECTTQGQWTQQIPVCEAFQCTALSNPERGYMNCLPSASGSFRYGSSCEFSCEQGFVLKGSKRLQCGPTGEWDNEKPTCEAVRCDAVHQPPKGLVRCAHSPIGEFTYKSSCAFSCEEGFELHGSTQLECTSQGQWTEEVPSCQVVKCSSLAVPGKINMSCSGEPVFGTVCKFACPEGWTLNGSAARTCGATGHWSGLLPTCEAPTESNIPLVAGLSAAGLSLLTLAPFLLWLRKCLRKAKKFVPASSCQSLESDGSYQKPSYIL
Sequence of human CYP19A1, CYP19A1 (gene 1588) (P11511 whole entry, looked up): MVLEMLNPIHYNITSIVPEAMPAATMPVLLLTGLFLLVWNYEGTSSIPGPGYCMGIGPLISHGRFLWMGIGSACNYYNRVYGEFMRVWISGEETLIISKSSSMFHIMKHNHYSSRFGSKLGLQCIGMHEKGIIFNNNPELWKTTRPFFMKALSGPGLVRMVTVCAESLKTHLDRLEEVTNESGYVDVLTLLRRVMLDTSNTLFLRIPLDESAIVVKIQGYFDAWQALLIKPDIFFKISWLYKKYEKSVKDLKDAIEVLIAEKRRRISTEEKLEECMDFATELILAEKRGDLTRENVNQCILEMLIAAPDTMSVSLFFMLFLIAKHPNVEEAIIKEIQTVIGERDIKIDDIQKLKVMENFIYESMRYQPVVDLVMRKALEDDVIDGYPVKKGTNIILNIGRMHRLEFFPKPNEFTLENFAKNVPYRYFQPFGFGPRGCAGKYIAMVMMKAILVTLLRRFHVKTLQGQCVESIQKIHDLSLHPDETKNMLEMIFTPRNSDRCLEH

The term AC50 denotes the concentration giving half of the maximal activity seen. `CCOc1cc(C(C)(C)C)ccc1C1COC(c2c(F)cccc2F)=N1` (configuration not stated): the AC50 was 30.5 µM (active) in experiment [1]; 33.4 µM (active) in experiment [2]; 32.1 µM (active) in [3]; 20.9 µM (active) in experiment [4]; 36.8 µM (active) in [5]; 30.4 µM (active) in [6]. The AC50 was 31.4 µM (active) in experiment [7]; 18.8 µM (active) with CD38, CD38 (gene 952); 15.8 µM (active) with CD40, CD40 (gene 958); 20.5 µM (active) with CD69, CD69 (gene 969); 28.5 µM (active) in experiment [8]; 16.5 µM (active) in experiment [9]. For the same compound, the concentration at half-maximal activity (AC50) is 36.1 µM (active) in experiment [10]; 28.9 µM (active) in [11]; 18.6 µM (active) in experiment [12]; 11.9 µM (active) in [13]; 22.1 µM (active) in experiment [14].

Take `CCN(CC)c1nc(C)cc(OP(=S)(OC)OC)n1`: the result in [1], in experiment [2], in [3], in experiment [5], in [8] and in experiment [10] was inactive. Besides, the result in [11], in experiment [14] and in [15] was inactive. Besides, the concentration at half-maximal activity (AC50) in [4] was 20 µM (active); in experiment [6] it was 6.51 µM (active); in experiment [7] it was 20 µM (active); with CD38, CD38 (gene 952), 20 µM (active); with CD40, CD40 (gene 958), 20 µM (active); in the experiment with CD69, CD69 (gene 969), 3.97 µM (active). Further, the AC50 in [9] was 10.5 µM (active); in experiment [12] it was 14.1 µM (active); in experiment [13] it was 37 µM (active).

As to `CCNP(=S)(OC)O/C(C)=C/C(=O)OC(C)C` (configuration not stated), the outcome in experiment [1], in experiment [2], in experiment [3], in experiment [4], in experiment [5] and in [6] was inactive. In addition, the outcome is “inactive” in experiment [7]; “inactive” in the experiment with CD38, CD38 (gene 952); “inactive” with CD40, CD40 (gene 958); “inactive” with CD69, CD69 (gene 969); “inactive” in experiment [8]; “inactive” in experiment [9]. Also, the outcome in experiment [10], in experiment [11], in experiment [12], in experiment [13] and in experiment [14] was inactive. Moreover, the half-maximal activity concentration (AC50) in [16] is 2.43 µM (active).

As to `Nc1cnn(-c2ccccc2)c(=O)c1Cl`, the result in [1], in experiment [3], in [4], in [5], in experiment [6] and in experiment [7] was inactive. Besides, the outcome with CD38, CD38 (gene 952) is “inactive”; with CD40, CD40 (gene 958) it was “inactive”; in the experiment with CD69, CD69 (gene 969) it was “inactive”; in experiment [8], “inactive”; in experiment [9], “inactive”; in experiment [10], “inactive”. Further, the outcome in [11], in experiment [12], in [13] and in experiment [14] was inactive.

As to `CNC(=O)Oc1cccc2ccccc12`, the outcome in [1] was “inactive”; in experiment [2], “inactive”; in experiment [5], “inactive”; in experiment [6] it was “inactive”; with CD38, CD38 (gene 952), “inactive”; with CD40, CD40 (gene 958), “inactive”. Further, the outcome with CD69, CD69 (gene 969) was “inactive”; in experiment [8], “inactive”; in [9], “inactive”; in experiment [10], “inactive”; in [12], “inactive”; in experiment [14], “inactive”. In experiment [15], the compound was classed as inactive. The AC50 in [3] is 1.63 µM (active); in experiment [4], 20 µM (active); in [7], 9.39 µM (active); in [11] it was 15.9 µM (active); in experiment [13] it was 22.4 µM (active).
